Vif-APOBEC3F blk: blocks the Vif interaction with APOBEC3F; 0.2% of 390,000 active; AID 602313; Potency, µM (titrated, usually from 46.1 µM), for the others: top-dose activity, negative = active; HeLa A3F-eYFP + Vif (tagged APOBEC3F with the HIV-1 protein that degrades it), YFP fluorescence increase; note: potency is the fitted concentration of half-maximal effect; % of control where 0% means no effect; nearly all actives have a fitted effect of over 65% in size
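Fluorescence increase (Ex 488/Em 500-530) after overnight compound treatment at 37 deg C flags inhibition of Vif-driven A3F-eYFP loss in stable HeLa A3F-eYFP/Vif cells seeded overnight beforehand.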
Giardia killer: kills Giardia lamblia; Giardia lamblia trophozoite viability; activity change, % at 7.66 µM, hits read low; 0.15% of 340,000 active; AID 540267; in the data active = activity change below about -80%; inconclusive = between about -30% and that limit;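 note: parasites exposed to compound for two days anaerobically before the ATP read; % is set by controls: 0 for no effect and ±100 for the full control effect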
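Viability, read as ATP luminescence: trophozoites at 100 cells/well, compound added, 48 hrs anaerobic at 37 deg C, then 15-30 min room-temperature development before reading.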
SW480 rereplic: inducers of DNA re-replication in SW480 colon cancer cells | 1.8% of 340,000 active | Potency, µM (titrated, usually from 46.1 µM), inactives show top-dose re-replication activation, hits mostly activators | AID 624297 | SW480 DNA re-replication, Hoechst DNA content imaging, 48 h; note: potency is the fitted concentration of half-maximal effect; % of control where 0% means no effect; nearly all actives have a fitted effect of over 55% in size
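DNA re-replication was detected as more nuclei of elevated Hoechst intensity after 48 hr exposure to compound (23 nL pinned per well of 250 cells).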
Vif-APOBEC3G blk: inhibitors of Vif-APOBEC3G interaction | Q9HC16 | HeLa A3G-eYFP + Vif (tagged APOBEC3G with the HIV-1 protein that degrades it), YFP fluorescence, overnight | Potency, µM (highest dose often 46.1 µM), inactives show at the top dose activity, negative = active, actives largely listed as inhibitors | 0.076% of 410,000 active | AID 602310; note: potency is the fitted concentration of half-maximal effect; % is set by controls: 0 for no effect and ±100 for the full control effect; nearly all actives have a fitted effect of over 60% in size
Target sequence (Q9HC16 whole entry, looked up): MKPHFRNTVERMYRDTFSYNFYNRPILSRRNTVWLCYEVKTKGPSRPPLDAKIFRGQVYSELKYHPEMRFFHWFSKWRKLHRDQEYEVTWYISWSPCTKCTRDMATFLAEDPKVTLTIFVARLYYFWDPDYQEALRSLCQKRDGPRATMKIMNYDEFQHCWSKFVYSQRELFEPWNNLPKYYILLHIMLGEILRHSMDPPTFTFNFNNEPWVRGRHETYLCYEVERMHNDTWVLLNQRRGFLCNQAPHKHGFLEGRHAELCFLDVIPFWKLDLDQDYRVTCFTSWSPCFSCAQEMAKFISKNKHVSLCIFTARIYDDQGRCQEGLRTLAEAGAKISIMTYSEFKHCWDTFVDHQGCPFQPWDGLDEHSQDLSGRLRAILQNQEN
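HeLa cells stably expressing Vif and C-terminally eYFP-tagged A3G, seeded overnight at 37 deg C, then exposed to compound by pintool overnight at 37 deg C. Rise in yellow fluorescence (Ex 488/Em 500-530, Acumen) marks blocked Vif-driven A3G degradation.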
MCF10A rerep: DNA re-replication induction in MCF 10a cells; MCF 10A DNA re-replication, Hoechst nuclear intensity, 48 h; Potency, µM (doses to about 46.1 µM), inactives show at the top dose activity, positive = re-replication, hits mostly activators; 2.9% of 350,000 active; AID 624296; note: potency is the fitted concentration of half-maximal effect; % of control where 0% means no effect; nearly all actives have a fitted effect of over 50% in size
IL1B secr inh: inflammasome signaling inhibition, IL-1 beta readout | THP-1 LPS/ATP IL-1B secretion, AlphaLISA, 16 h; stronger effect = lower value | activity change, % at 57.5 µM | 4.7% of 360,000 active | AID 743279; in the data active = activity change below about -50%; inconclusive = mostly about -30% to -49%; note: % is set by controls: 0 for no effect and ±100 for the full control effect
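THP-1 cells pretreated 1 hr with compounds (up to 57.5 uM final), then stimulated with LPS (250 ng/mL final) plus ATP (1.25 mM final); secreted IL-1B measured by AlphaLISA after 16 hr, decreased signal indicating inhibition.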
Starred values were filed as active, the others as inactive; u = inconclusive; x = not tested or not shown; [ ] = remark or other dose. Most compounds without a hit are left out; they make up all but 6.9% or so of the library. Unless noted, calls come from the whole dose curve; as a rule, active = well fitted curve in the direction sought with a large enough effect; inconclusive = small, poorly fitted or top-dose-only effect, or another doubt; inactive = no such curve, though single readings can be large; an effect the other way counts as inactive or inconclusive.

SMILES	Vif-APOBEC3F blk	Giardia killer	SW480 rereplic	Vif-APOBEC3G blk	MCF10A rerep	IL1B secr inh
COc1cc2cc(CN(CCc3ccccc3C)C(=S)NCCCN(C)C)c(=O)[nH]c2cc1OC	-7%	31	u	0%	20%	0
CCSc1ncc(Cl)c(C(=O)Nc2ccc(S(=O)(=O)N3CCCCC3CC)cc2)n1 (centres undefined)	-3%	x	x	-6%	x	x
CC(C)C[C@@H](NC(=O)[C@@H](Cc1ccccc1)NC(=O)c1cnccn1)B(O)O	x	x	0.0042µM*	x	57%	x
O=C(OCc1cnc(Cl)s1)c1ccccc1Cl	-9%	0	-4%	1%	-1%	-5
Cc1sc2ncnc(N3CCC(C(=O)Nc4cc(C(F)(F)F)ccc4OCC(F)(F)F)CC3)c2c1C	3%	-9	-22%	3%	12%	-56*
NC(=O)c1cc([N+](=O)[O-])ccc1NCc1cccnc1	-10%	-11	12%	3%	2%	28
COc1ccc(NCC(O)Cn2c(C)c(C)c3ccccc32)cc1 (centres undefined)	u	-13	u	0%	-2%	-173*
Cc1ccc2cc(CN(CC3CCCO3)C(=S)Nc3ccccc3)c(=O)[nH]c2c1C (centres undefined)	2%	-18	5.2µM*	u	2.6µM*	-53*
CCCCN(C)CCNC(=O)c1cc2c(=O)n(C)c3ccccc3c2n1C	-24%	x	x	13%	x	x
CCOCCCN(Cc1ccco1)S(=O)(=O)c1cc2c(cc1Cl)NC(=O)CO2	u	x	x	6%	x	x
COC(=O)C1=C(C(=O)OC)SC(=C2C(=S)C(C)(C)N(C(=O)C(C)C)c3ccccc32)S1	-1%	-13	21%	-4%	u	-66*
CCCN(CC(=O)Nc1ccc(Cl)cc1Cl)C(=O)/C=C/c1cc(OC)ccc1OC	-6%	5	x	0%	11%	0
Cc1ccc(NC(=O)CN(C)Cc2c(O)ccc3ccccc23)cc1	2%	9	-5%	-4%	-7%	-101*
C=CCOC(=O)C1=C(C)NC(SCC(N)=O)=C(C#N)C1c1ccc(C)cc1 (centres undefined)	2%	22	-12%	-2%	1%	15
COc1ccccc1N1CCN(C(=O)CSc2n[nH]c(-c3ccccc3Cl)n2)CC1	2%	x	x	1%	x	x
COC(=O)CSc1nsc(SCC(=O)OC)c1C#N	-12%	36	u	-6%	u	-100*
CCNC(=O)COC(=O)c1cc(S(=O)(=O)N2CCCc3ccccc32)ccc1Cl	-24%	6	-13%	0%	-25%	-94*
CCCCN(CC)CCNC(=O)Cn1c(=O)c2cccn2c2cccnc21	-4%	x	x	3%	x	x
O=C(CCl)N1CCN(S(=O)(=O)c2ccc3c(c2)CCC3)CC1	1%	-20	u	u	u	-67*
Cc1ccc(C(=O)N2CCc3cc(CNC(=O)CSc4ccccc4)ccc32)cc1	1%	x	x	2%	x	x
CC1(C)C2CC[C@]3(C)C(CC=C4[C@@H]5C[C@@](C)(CO)[C@@H](O)C[C@]5(C(=O)O)CC[C@]43C)[C@@]2(C)CC[C@@H]1O (some centres undefined)	4%	7	-98%	0%	-6%	9
CCOC(=O)C1=C(O)c2ccccc2C(=O)/C1=C\c1ccc(C)cc1	25µM*	-3	u	u	21µM*	0
CCC(=O)Nc1cccc(-n2nnnc2SCC(=O)NCc2ccco2)c1	6%	-11	-8%[9.22 µM]	0%	-4%	7
CC(Nc1nc(-c2ccc(F)cc2)cs1)c1nc2cc(Cl)c(N3CCCCC3)cc2n1CCOCCO (centres undefined)	-3%	16	-3%	-11%	-3%	-75*
O=C(c1ccccc1)c1nn(-c2ccccc2)c(=O)cc1C(F)(F)F	3%	1	u	u	u	-88*
SMILES	Vif-APOBEC3F blk	Giardia killer	SW480 rereplic	Vif-APOBEC3G blk	MCF10A rerep	IL1B secr inh
CSCCC(=O)Nc1cc(S(=O)(=O)N2CCOCC2)ccc1N1CCN(C)CC1	-9%	-2	3%	0%	18%	-72*
CCCNC(=O)c1csc(Nc2cccc3ccccc23)n1	-8%	-21	-2%	-20%	1%	12
COc1ccc(CC(=O)Nc2ncc([N+](=O)[O-])s2)cc1OC	3%	-89*	1%	3%	-3%	106
COc1cccc(CNC(=O)CSc2nc3ccccc3nc2Cc2ccc(C)cc2)c1OC	-1%	x	x	0%	x	x
O=C1/C(=C/c2ccc(Br)cc2)Oc2cc(O)ccc21	-9%	-13	u	-14%	15µM*	0
CCOc1ccc(OCCCC(=O)Nc2cc(S(=O)(=O)N3CCOCC3)ccc2N2CCOCC2)cc1	-4%	18	-4%	-4%	10%	0
N#Cc1ccc(/C=C\c2nccc3c2[nH]c2ccccc23)cc1	u	14	2.1µM*	13µM*	u	-84*
Cc1ccccc1NC(=O)Cc1nc(COC(=O)c2nc(Cl)ccc2Cl)cs1	7%	-21	-1%	1%	-2%	2
CC(=O)c1ccc(-c2c(C3C4C=CCCC4(C)C(=O)N3Cc3ccccc3)ccc3ccccc23)cc1 (centres undefined)	x	12	x	-5%	x	x
O=C(Nc1ccccc1)c1ccc(-c2ccc(Br)cc2)o1	-2%	-28	u	3%	21µM*	-24
CCN(CC)CCn1c2c(c(SCC(=O)Nc3ccc(C)c(F)c3)nc1=O)CCC2	4%	-16	0%	2%	-3%	u
COc1ccc(NC(=O)C(NC(=O)c2ccc(C)cc2)c2ccccc2)cc1 (centres undefined)	0%	-21	-39%	-2%	10%	0
CCCCC(=O)Nc1nc2c(OC)ccc(OC)c2s1	3%	-16	-15%	1%	-5%	29
Cc1ccc(NC(=O)Cn2c(=O)n(-c3ccc(CC(=O)NCC4CCCO4)cc3)c(=O)c3ccccc32)cc1 (centres undefined)	-2%	x	x	-3%	x	x
C=C1CC(COc2cc(=O)oc3ccccc23)(c2ccccc2)OC1=O (centres undefined)	6%	-19	28%	-23%	2.6µM*	-117*
COc1ccccc1NS(=O)(=O)c1cc(NC(=O)Nc2ccccc2)ccc1N1CCCCC1	-9%	2	2%	0%	1%	12
Cc1ccc(Nc2nc(-c3cccnc3)nc3ccccc23)cc1	-2%	-16	9.2µM*	u	15µM*	-67*
CCCCN(CCCC)c1ccc(Cn2ccc3ccccc32)cc1	x	x	x	-10%	x	x
CC1(C)CC(=O)C2=C(C1)C(c1cn(-c3ccccc3)nc1-c1ccccc1)C(C#N)=C(N)O2 (centres undefined)	2%	2	13%	-11%	u	-56*
CCNC(=O)NC1c2ccccc2CSc2ccccc21 (centres undefined)	14%	-21	-5%	-6%	2%	8
Cc1cc(Br)ccc1NC(=O)c1coc(=O)c2ccccc12	-1%	x	x	8%	x	x
O=C(c1ccccc1)c1nn(-c2ccccc2)c(=O)cc1-c1ccccc1	x	x	x	1%	x	-10
Cc1ccc(C(=O)N/N=c2\oc3ccccc3cc2C(N)=O)cc1	2%	6	-9%	-6%	4%	-29
C1=CC2=NC34CCCCC3CC3=C(CCCC3)N4C2=CC1=NC1CCCCC1 (centres undefined)	0%	-23	u	-2%	u	-98*
